Results as given in the OligoGym collection.
Also: reference of the scale not given here.

What follows are sequences tested against GDF3 (assay: pooled miR-30 sensor sort-seq; sequence = guide strand). Details: shRNA.
With TAATGTCGTAGAATGACATTGT the sensor-assay potency score (higher = more potent) was 0.288.
Sequence ATCCTTAGCTACATCCAGCAGG has a sensor-assay potency score (higher = more potent) of -0.935.
TTTATTAAAAGATTTACCCTAA was tested, and the sensor-assay potency score (higher = more potent) was 0.196.
Work on TAACAGGAAGCTGAAAGCCAAA yielded a sensor-assay potency score (higher = more potent) of -1.72.
TTCTTTGACCAGTATCTCCAGG gave a sensor-assay potency score (higher = more potent) of -0.0651.
For ATTGTCATTATTGTCCTGGTAG, the sensor-assay potency score (higher = more potent) was 0.032.
TAGAATGACATTGTCATTATTG was tested, and the sensor-assay potency score (higher = more potent) was -1.56.
TTTACCCTAAGAACACTCCTTC was tested, and the sensor-assay potency score (higher = more potent) was 0.541.
TTTACGTAGCATAAGTCTCGGG showed a sensor-assay potency score (higher = more potent) of -0.227.
TTCTTGAAATTGGACTGCCTGG was tested, and the sensor-assay potency score (higher = more potent) was -1.06.
TGAAGTGAACAGCACCTTGTGG gave a sensor-assay potency score (higher = more potent) of -0.321.
Work on TTACGTAGCATAAGTCTCGGGA yielded a sensor-assay potency score (higher = more potent) of 0.238.

These sequences were tested against GEMIN6 in the same assay as above. Details: shRNA.
With TTAGGCTGTTCTTTCTCTCTTC the sensor-assay potency score (higher = more potent) was -0.165.
TAAAATATAGTCTTTTTCTATC gave a sensor-assay potency score (higher = more potent) of -1.26.
For TTTGTAAATGTAATCTTGCCAT, the sensor-assay potency score (higher = more potent) was -0.539.
Work on TTCAATAAGATCCTGAACACGC yielded a sensor-assay potency score (higher = more potent) of 0.147.
ATTCCGGTCACAGACATGCTGC showed a sensor-assay potency score (higher = more potent) of -1.04.
AATAAGATCCTGAACACGCGAC gave a sensor-assay potency score (higher = more potent) of -0.339.
